Measurements from ChEMBL document CHEMBL4296182, “CO-ADD screening of NIH NCI Diversity Set V”.
For part of these data: Potency and affinity values are given separately.

Assays:
Staphylococcus aureus = assay: Antibacterial activity against Staphylococcus aureus MRSA ATCC 43300 (CO-ADD:GP_020); MIC in CAMBH media using NBS plates, by Resazurin F(560/590); type: functional; conditions: Concentration 20 uM, ASSAY_TEST Inhibition of Bacterial Growth, detection method Resazurin, Fluorescence (ex560/em590), MEDIA CAMHB, plate type 384well, CORNING #3640, time 18 hr
Acinetobacter baumannii = assay: Antibacterial activity against Acinetobacter baumannii ATCC 19606 (CO-ADD:GN_034); MIC in CAMBH media using NBS plates, by Resazurin F(560/590); type: functional; conditions: Concentration 20 uM, ASSAY_TEST Inhibition of Bacterial Growth, detection method Resazurin, Fluorescence (ex560/em590), MEDIA CAMHB, plate type 384well, CORNING #3640, time 18 hr
Escherichia coli = assay: Antibacterial activity against Escherichia coli ATCC 25922 (CO-ADD:GN_001); MIC in CAMBH media using NBS plates, by Resazurin F(560/590); type: functional; conditions: Concentration 20 uM, ASSAY_TEST Inhibition of Bacterial Growth, detection method Resazurin, Fluorescence (ex560/em590), MEDIA CAMHB, plate type 384well, CORNING #3640, time 18 hr
Klebsiella pneumoniae = conditions: Concentration 20 uM; ASSAY_TEST Inhibition of Bacterial Growth; detection method Absorption (OD600); MEDIA CAMHB; plate type 384well; NBS; CORNING #3640; time 18 hr
Candida albicans = conditions: 20 µM
Cryptococcus neoformans = conditions: Concentration 20 uM; ASSAY_TEST Inhibition of Fungal Growth; detection method Resazurin; Absorption (OD600-OD570); plate type 384well; NBS; CORNING #3640

Row | SMILES | Inhibition (Staphylococcus aureus) | Inhibition (Acinetobacter baumannii) | Inhibition (Escherichia coli) | Inhibition (Klebsiella pneumoniae) | Inhibition (Candida albicans) | Inhibition (Cryptococcus neoformans)
1 | O=C(NCc1ccco1)Nc1cccc([N+](=O)[O-])c1 | 14.39% | 8.34% | -1.12% | 10.94% | 3.5% | -10.49%
2 | COCCn1c2nc(=O)n(-c3ccccc3)c(=O)c-2nc2ccccc21 | 12.62% | -2.61% | 6.79% | 23.4% | 1.39% | 4.88%
3 | Cc1ccc(S(=O)(=O)N(C)C)cc1[N+](=O)[O-] | -7.75% | -5.08% | -0.42% | 1.49% | 0.81% | -3.84%
4 | Cc1csc(NC(=O)c2ccc(C(=O)Nc3nc(C)cs3)cc2)n1 | -1.48% | 17.46% | 2.37% | 21.27% | -0.71% | -1.68%
5 | Cc1c(C#N)c2n(c1C)CCCC(=O)N2 | 39.05% | 3.89% | 19.57% | 7.55% | 10.6% | 5.76%
6 | C=CCOC(=O)/C=C\C(=O)NC(N)=O | 5.08% | -11.84% | 0.88% | 29.86% | 7.76% | 0.75%
7 | CN(C)c1ccc(/C=C(\C#N)C(=O)c2ccccc2)cc1 | 3.86% | -12.37% | 8.74% | 11.84% | 4.91% | -12.58%
8 | C=CCSc1n[nH]c(-c2cccs2)n1 | 7.65% | 11.99% | 1.25% | 19.42% | 2.69% | -4.46%
9 | CC(C)(C)c1ccc(NS(=O)(=O)c2ccc(N)cc2)cc1 | 8.8% | 3.26% | -6.26% | 16.84% | 3.64% | -7.4%
10 | CCOc1nc(OCC)c2cnn(C)c2n1 | 17.13% | -11.25% | 5.79% | 6.34% | 3.82% | -3.08%
11 | COc1ccc(C2=NC(=O)NC2c2ccc(OC)cc2)cc1 (centres undefined) | 6.62% | 10.45% | -0.66% | 17.66% | 6.15% | -4.19%
12 | Nc1ccc(C(=O)Nc2ccc(NC(=O)c3ccco3)c(O)c2)cc1 | 1% | 0.24% | 0.6% | 17.4% | 3.85% | -8.99%
13 | CCCCCCCCCCCCC(NC(C)=O)(C(=O)OCC)C(=O)OCC | 14.33% | 7.7% | 5.2% | 18.57% | 7.18% | -2.7%
14 | Nc1cc(-c2ccccc2)ccc1O | 13.15% | -7.9% | 6.67% | 17.45% | 4.12% | -0.33%
15 | Brc1ccc(/N=N/c2ccc3ccccc3n2)cc1 | 10.21% | 4.06% | -16.68% | 5.4% | 5.16% | 43.68%
16 | CN(C)c1ccc(/N=N\c2cccc3ccoc23)cc1 | -15.18% | -4.75% | -16.41% | -3.95% | 3.86% | -4.24%
17 | Clc1cc2c(nn1)Nc1ccccc1S2 | -2.08% | 9.37% | 10.31% | 10.14% | 0.32% | -16.64%
18 | O=C(Nc1nc2ccccc2s1)Nc1ccc([N+](=O)[O-])cc1Cl | 3.4% | 12.6% | -5.05% | 8.17% | 4.63% | -2.66%
19 | OCCCCc1nccc2c1[nH]c1ccccc12 | -6.35% | -7.04% | -1.94% | -0.62% | 2.78% | -8.33%
20 | CCCCn1cnc2c(S)nc(N)nc21 | 6.68% | -8.46% | -1.37% | 7.23% | 1.37% | -12.06%
21 | O=c1n(CC2CO2)c(=O)n(CC2CO2)c(=O)n1CC1CO1 (centres undefined) [TEROXIRONE] | 0.12% | -10.62% | 4.44% | 8.68% | 3.23% | -12.57%
22 | CN(C)c1ccc(C(c2ccc(N(C)C)cc2)c2ccc([N+](=O)[O-])cc2)cc1 | 15.85% | 11.72% | -1.1% | 17.42% | 2.89% | -7.55%
23 | O=S1(=O)CSCS(=O)(=O)C1 | -12.69% | -2.62% | -18.14% | 0.72% | 5.55% | 27.89%
24 | c1ccc2c(c1)Nc1cc3ccccc3cc1S2 | 1.39% | -1.02% | 3.79% | 5.14% | -0.01% | -3.36%
25 | Oc1ccnc(Nc2ccc(Cl)cc2)n1 | 11.15% | -11.5% | 6.59% | -5.88% | 0.12% | -10.08%

Row | SMILES | Inhibition (Staphylococcus aureus) | Inhibition (Acinetobacter baumannii) | Inhibition (Escherichia coli) | Inhibition (Klebsiella pneumoniae) | Inhibition (Candida albicans) | Inhibition (Cryptococcus neoformans)
26 | Cn1c(=O)c2nc(N3CCCCC3)[nH]c2n(C)c1=O | 0.06% | -5.37% | 9.83% | 1.37% | -1.65% | -9.97%
27 | COC(=O)Cc1[nH]c(Cl)nc1C(N)=O | -16.49% | -11.06% | -2.69% | 2.53% | 1.21% | 7.24%
28 | O=[N+]([O-])c1ccc2c3ccccc3[s+]([O-])c2c1 (centres undefined) | 5.76% | 5.87% | 8.3% | 9.17% | 6.79% | -11.15%
29 | Cn1c2c(sc1=O)CCC2 | 14.81% | -10.92% | 5.93% | 16.07% | 2.06% | -0.94%
30 | CC1(C)N=C(N)N=C(NCCCOc2ccc([N+](=O)[O-])cc2)N1.CCS(=O)(=O)O | 25.11% | -9.38% | 11.82% | 18.17% | -1.81% | -10.08%
31 | Nc1ccc2c(c1)nnn2-c1ccccc1 | 10.19% | -3.79% | 12.06% | -7.86% | -4.43% | -12.32%
32 | Nc1ccc(NC(=O)Nc2ccc(N)cc2)cc1 | -0.09% | -11.79% | 5.61% | 0.94% | -2.34% | -9.22%
33 | CCC1(C(=O)OC)CCc2c(cc(OC)c3ccccc23)C1=O (centres undefined) | 5.5% | -17.62% | 8.82% | 8.69% | 3.67% | -10.67%
34 | CN1CCN(C(=O)/C=C/c2ccc([N+](=O)[O-])o2)CC1 | 14.1% | 5.92% | -7.59% | 6.31% | 3.54% | 10.04%
35 | c1ccc2c(c1)-c1cccc3cncc-2c13 | 1.08% | -2.19% | 3.18% | 7.94% | 12.2% | -10.41%
36 | Oc1ccc(N/C(S)=N/c2ccccc2)cc1 | -2.99% | 11.99% | -4.05% | 4.37% | 4.77% | 2.65%
37 | Cc1cc(=O)n2c3c(c4c(cc13)c(CN(C)C)cc(=O)n4C)OC2.Cl | -3.31% | 19.85% | 6.04% | 7.61% | -0.27% | -11%
38 | O=C(Oc1ccccc1)c1cccc2cccc(C(=O)Oc3ccccc3)c12 | 17.84% | 0.5% | -0.78% | 14.06% | 7.13% | -3.03%
39 | N#Cc1nnn(-c2ccc(Cl)cc2)c1N | 17.83% | 3.74% | 11.71% | -5.78% | 0.88% | -4.67%
40 | C[C@@H]1C[C@H]2OC(=O)[C@@]3(C)CCC[C@@](C)([C@@H]23)[C@@]1(O)CCc1ccoc1 | -8.43% | -3.35% | -14.05% | 4.6% | -0.12% | -1.32%
41 | O=C1c2ccccc2C(=Cc2cccnc2)c2ccccc21 | 8.79% | -7.39% | 6.86% | 10.23% | 9.01% | -9.38%
42 | Cc1cc(-n2cnc3c(O)ncnc32)ccc1N | 0.18% | -17.95% | 5.61% | 1.65% | 1.13% | -8.1%
43 | CC1CN(CCN2CC(C)N(C=O)CC2C)C(C)CN1C=O (centres undefined) | -7.66% | -6.52% | -13.71% | 5.89% | 1.99% | 25.73%
44 | Nc1ccc(SCc2nc3cccc4c3n2CCC4)cc1 | 3.62% | -8.53% | 10.5% | 16.5% | -0.32% | -14.91%
45 | NS(=O)(=O)c1cc2c(cc1Cl)NC(Cc1ccccc1)NS2(=O)=O (centres undefined) [BENZYLHYDROCHLOROTHIAZIDE] | 8.57% | 4.78% | 13.54% | 17.47% | 3.24% | -10.94%
46 | CC(=O)NCC(=O)O.CN(C)CCC1c2ccc(Cl)cc2CCc2cccnc21 (centres undefined) [CLOSIRAMINE ACETURATE] | 15.26% | -11.76% | 19.15% | 8.33% | -2.05% | -9.31%
47 | Cc1ccc(NC(=S)NC(=O)c2ccccc2)cc1NC(=S)NC(=O)c1ccccc1 | 23.47% | -11.72% | 7.94% | 3.93% | -0.27% | 1.39%
48 | Oc1ccc(Nc2ccc3ccccc3c2)cc1 | -6.35% | -10.62% | -3.9% | 4.89% | 3.31% | -6.09%
49 | CCCCNc1nc(N)ncc1[N+](=O)[O-] | 5.28% | -8.97% | 14% | 10.57% | 8.4% | -15.62%
